Test [1] is described as follows: NCI Yeast Anticancer Drug Screen. Data for the rad50 strain (AID 155).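 Further: 0% = growth of vehicle-only cultures of the same strain.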 The note with it: S. cerevisiae rad50 strain growth inhibition, stronger effect = higher value. The procedure, abridged: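 A DNA repair-deficient yeast mutant serves as the test organism; compound-induced growth inhibition is calculated against vehicle-treated cells.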
The nature of test [2]: NCI Yeast Anticancer Drug Screen. Data for the mec2-1 strain (AID 157). The settings on record: S. cerevisiae mec2-1 strain, stronger effect = higher value. The procedure, abridged:
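Strain: mec2-1 (DNA repair/cell cycle alteration). Compound exposure, then growth measured; inhibition expressed relative to vehicle.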

Test [3] can be described thus: NCI Yeast Anticancer Drug Screen. Data for the sgs1 mgt1 strain (AID 161).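 Further: 0% = growth of cultures given vehicle only.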 The settings on record: S. cerevisiae sgs1 mgt1 strain, stronger effect = higher value. The procedure, abridged: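 Mutant yeast exposed to compound; growth scored against vehicle-only wells.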
Test [4] in a line: NCI Yeast Anticancer Drug Screen. Data for the cln2 rad14 strain (AID 165).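 Further: 0% = growth equal to vehicle treated cultures.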 The settings on record: S. cerevisiae cln2 rad14 strain, stronger effect = higher value. The procedure, abridged:
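Compounds are applied to the cln2 rad14 yeast strain, and growth is then compared with that of vehicle-treated cultures to give inhibition.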

Test [5] can be described thus: NCI Yeast Anticancer Drug Screen. Data for the bub3 strain (AID 167). The note with it: S. cerevisiae bub3 mutant strain, stronger effect = higher value. The procedure, abridged:
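Inhibition values come from growth of compound-treated mutant yeast normalised to vehicle-treated controls.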

Test [6] is described as follows: NCI Yeast Anticancer Drug Screen. Data for the mlh1 rad18 strain (AID 175). The settings on record: S. cerevisiae mlh1 rad18 strain growth inhibition, stronger effect = higher value. The procedure, abridged:
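Read-out is yeast growth inhibition, calculated against vehicle-only controls. The compound was applied to a strain engineered with DNA damage repair alterations.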

Setting [7] is: at 5.0 µM (retest, dose inferred, filed as 0.5).
[8] abbreviates: at 50.0 µM (retest, dose inferred, filed as 5.0).

SMILES strings stand for the structures. The panel holds about 79,000 compounds, 15% with a hit somewhere; the sample as a whole holds those more often. Values without a mark were called inactive. Calls of active or inactive are those of the source. No stated cut-off is given here; in the data, active means growth inhibition above about 70%; inactive means the rest.

On to `CC(=O)Nc1ccc2c(c1)/C(=N/O)c1ccccc1-2`, for which the growth inhibition in test [1] (setting [7]) was -5%; in test [1] (setting [8]), 76% (active); in test [1] (at 50.0 µM) it was 67.2%; in test [2] (setting [7]), -11%; in test [2] (setting [8]), 90% (active); in test [2] (at 50.0 µM) it was 42%. The growth inhibition is -1% in test [3] (setting [7]); 89% (active) in test [3] (setting [8]); 74.9% (active) in test [3] (at 50.0 µM); -11% in test [4] (setting [7]); 56% in test [4] (setting [8]); 64.5% in test [4] (at 50.0 µM). The growth inhibition in test [5] (setting [7]) is -3%; in test [5] (setting [8]), 77% (active); in test [5] (at 50.0 µM), 72.4% (active); in test [6] (setting [7]), 17%; in test [6] (setting [8]), 92% (active); in test [6] (at 50.0 µM) it was 77.3% (active).

On to `Nc1ccc(/C=C/c2ccccc2)cc1`, for which the growth inhibition in test [1] (setting [7]) was 3%; in test [1] (setting [8]), 61%; in test [1] (at 50.0 µM), 87.5% (active); in test [2] (setting [7]) it was -9%; in test [2] (setting [8]), 33%; in test [2] (at 50.0 µM) it was 80.3% (active). The growth inhibition in test [3] (setting [7]) was -2%; in test [3] (setting [8]) it was 47%; in test [3] (at 50.0 µM) it was 81.5% (active); in test [4] (setting [7]) it was -10%; in test [4] (setting [8]) it was 45%; in test [4] (at 50.0 µM), 82.8% (active). For the same molecule, the growth inhibition was -2% in test [5] (setting [7]); 44% in test [5] (setting [8]); 95.5% (active) in test [5] (at 50.0 µM); 3% in test [6] (setting [7]); 73% (active) in test [6] (setting [8]); 94% (active) in test [6] (at 50.0 µM).

As to `O=C(CCN1CCCC1)c1ccc(Oc2ccc(F)cc2)cc1`, the growth inhibition is 28% in test [1] (setting [7]); 50% in test [1] (setting [8]); 69.8% in test [1] (at 50.0 µM); 20% in test [2] (setting [7]); 48% in test [2] (setting [8]); 11.7% in test [2] (at 50.0 µM). Further, the growth inhibition in test [3] (setting [7]) is 31%; in test [3] (setting [8]) it was 60%; in test [3] (at 50.0 µM) it was 47.2%; in test [4] (setting [7]), 34%; in test [4] (setting [8]) it was 68%; in test [4] (at 50.0 µM) it was 54.7%. The growth inhibition in test [5] (setting [7]) was 31%; in test [5] (setting [8]), 72% (active); in test [5] (at 50.0 µM), 49.4%; in test [6] (setting [7]), 30%; in test [6] (setting [8]) it was 56%; in test [6] (at 50.0 µM), 63.4%.

With `CCN(CC)CCNc1c(C)ccc2cccnc12`, the growth inhibition was 0% in test [1] (setting [7]); 7% in test [1] (setting [8]); 33.5% in test [1] (at 50.0 µM); -4% in test [2] (setting [7]); -4% in test [2] (setting [8]); 35.9% in test [2] (at 50.0 µM). For the same molecule, the growth inhibition in test [3] (setting [7]) was -2%; in test [3] (setting [8]) it was -2%; in test [3] (at 50.0 µM) it was 29.4%; in test [4] (setting [7]) it was -1%; in test [4] (setting [8]), -14%; in test [4] (at 50.0 µM), -29.2%. The growth inhibition in test [5] (setting [7]) is -1%; in test [5] (setting [8]) it was 2%; in test [5] (at 50.0 µM), 53.8%; in test [6] (setting [7]) it was 0%; in test [6] (setting [8]), 8%; in test [6] (at 50.0 µM), 51.5%.

Turning to `O=C1C(c2ccccc2)=[N+]([O-])c2ccccc21`, the growth inhibition in test [1] (setting [7]) is 2%; in test [1] (setting [8]), 39%; in test [1] (at 50.0 µM), 87.4% (active); in test [2] (setting [7]) it was 1%; in test [2] (setting [8]) it was 98% (active); in test [2] (at 50.0 µM), 98% (active). Moreover, the growth inhibition in test [3] (setting [7]) is -2%; in test [3] (setting [8]), 92% (active); in test [3] (at 50.0 µM) it was 98.2% (active); in test [4] (setting [7]), 0%; in test [4] (setting [8]) it was 12%; in test [4] (at 50.0 µM) it was 73.5% (active). The growth inhibition in test [5] (setting [7]) is 29%; in test [5] (setting [8]), 80% (active); in test [5] (at 50.0 µM), 99.2% (active); in test [6] (setting [7]), 4%; in test [6] (setting [8]), 92% (active); in test [6] (at 50.0 µM), 76.3% (active).

With `O=S(O)CCCCCSSc1ccccc1`, the growth inhibition in test [1] (setting [7]) was -1%; in test [1] (setting [8]), 12%; in test [1] (at 50.0 µM) it was 22.9%; in test [2] (setting [7]) it was 4%; in test [2] (setting [8]), 40%; in test [2] (at 50.0 µM), 12.1%. Also, the growth inhibition in test [3] (setting [7]) is 3%; in test [3] (setting [8]) it was 36%; in test [3] (at 50.0 µM), 30.1%; in test [4] (setting [7]), -9%; in test [4] (setting [8]) it was 14%; in test [4] (at 50.0 µM), 50.5%. In addition, the growth inhibition in test [5] (setting [7]) was 11%; in test [5] (setting [8]), 73% (active); in test [5] (at 50.0 µM), 74.5% (active); in test [6] (setting [7]) it was 4%; in test [6] (setting [8]), 31%; in test [6] (at 50.0 µM), 48.9%.

As to `O=C1C=CC(=O)N1c1cccc(F)c1`, the growth inhibition in test [1] (setting [7]) is 96% (active); in test [1] (setting [8]), 99% (active); in test [1] (at 50.0 µM), 99.7% (active); in test [2] (setting [7]), 97% (active); in test [2] (setting [8]), 100% (active); in test [2] (at 50.0 µM), 99.8% (active). Moreover, the growth inhibition was 93% (active) in test [3] (setting [7]); 99% (active) in test [3] (setting [8]); 99.7% (active) in test [3] (at 50.0 µM); 82% (active) in test [4] (setting [7]); 99% (active) in test [4] (setting [8]); 98.8% (active) in test [4] (at 50.0 µM). Further, the growth inhibition in test [5] (setting [7]) is 98% (active); in test [5] (setting [8]) it was 100% (active); in test [5] (at 50.0 µM), 99.6% (active); in test [6] (setting [7]), 88% (active); in test [6] (setting [8]), 100% (active); in test [6] (at 50.0 µM), 99.4% (active).

In the case of `CCS(=O)(=O)/C=C/c1ccc2ccccc2n1`, the growth inhibition was -143% in test [1] (setting [7]); 47% in test [1] (setting [8]); 47.3% in test [1] (at 50.0 µM); -43% in test [2] (setting [7]); 6% in test [2] (setting [8]); 28.9% in test [2] (at 50.0 µM). Moreover, the growth inhibition in test [3] (setting [7]) was -55%; in test [3] (setting [8]), 23%; in test [3] (at 50.0 µM) it was 35.2%; in test [4] (setting [7]) it was -41%; in test [4] (setting [8]), -14%; in test [4] (at 50.0 µM), 3.55%. In addition, the growth inhibition in test [5] (setting [7]) was -67%; in test [5] (setting [8]), 16%; in test [5] (at 50.0 µM), 18.4%; in test [6] (setting [7]), -134%; in test [6] (setting [8]), 39%; in test [6] (at 50.0 µM) it was 63.4%.

Turning to `O=C(/C=C\c1cc(Br)ccc1O)/C=C/c1cc(Br)ccc1O`, the growth inhibition in test [1] (setting [7]) was 58%; in test [1] (setting [8]), 90% (active); in test [1] (at 50.0 µM), 76.8% (active); in test [2] (setting [7]), 95% (active); in test [2] (setting [8]) it was 91% (active); in test [2] (at 50.0 µM), 75.8% (active). The growth inhibition in test [3] (setting [7]) was 80% (active); in test [3] (setting [8]), 91% (active); in test [3] (at 50.0 µM), 73.3% (active); in test [4] (setting [7]), 36%; in test [4] (setting [8]) it was 88% (active); in test [4] (at 50.0 µM) it was 36.4%. The growth inhibition in test [5] (setting [7]) was 95% (active); in test [5] (setting [8]), 91% (active); in test [5] (at 50.0 µM) it was 89% (active); in test [6] (setting [7]), 48%; in test [6] (setting [8]) it was 86% (active); in test [6] (at 50.0 µM), 75% (active).

For `c1cc(NC2CCCCC2)ccc1CN1CCOCC1`, the growth inhibition was 57% in test [1] (setting [7]); 90% (active) in test [1] (setting [8]); 55.3% in test [1] (at 50.0 µM); 51% in test [2] (setting [7]); 73% (active) in test [2] (setting [8]); 70.5% (active) in test [2] (at 50.0 µM). In addition, the growth inhibition in test [3] (setting [7]) is 80% (active); in test [3] (setting [8]) it was 88% (active); in test [3] (at 50.0 µM), 70%; in test [4] (setting [7]), 72% (active); in test [4] (setting [8]), 87% (active); in test [4] (at 50.0 µM), 63.8%. Also, the growth inhibition was 80% (active) in test [5] (setting [7]); 78% (active) in test [5] (setting [8]); 68.2% in test [5] (at 50.0 µM); 56% in test [6] (setting [7]); 82% (active) in test [6] (setting [8]); 79% (active) in test [6] (at 50.0 µM).

Source of the values: PubChem BioAssay (NCI).
